About 83,000 compounds went through this panel and 20% of them were active in at least one assay; those are over-represented in the sample as a whole.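 48-hour exposure, single concentration, 96-well plates; percent growth endpoint where 0 means no net growth. Active: below 10.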 A number with no mark means an inactive call. Calls of active or inactive are those of the source.

The source of these data is PubChem BioAssay (NCI).

The first assay deals with TK-10 renal. Put plainly: NCI-60 one-dose screen, 48 h (100 = growth as untreated, 0 = no growth, -100 = all killed). The note with it: 10 µM unless noted.
Take `O=C(CCCCCCSc1nc(-c2ccc(Cl)cc2)cc(-c2ccc(Cl)cc2)n1)NO`: the growth is 30.7%.
Regarding `O=C1CC(C(F)(F)F)Cc2nc3ccc(Br)cc3cc21` (centres undefined), the growth was 145%.
On the same count and under the same terms, with `COc1ccc(C2NC(=O)C(C#N)c3c2sc2c(F)cccc32)cc1` (centres undefined) the figure was 113%.
`CCCCCn1sc(=O)n(Cc2ccc(CNC(=O)OCc3ccc4cccc(O)c4n3)cc2)c1=O`: the growth was -54% (active).
Turning to `O=[N+]([O-])c1cccc(N=NNc2cccc([N+](=O)[O-])c2)c1`, the growth was 69.7%.
On the same count and under the same terms, to `CCN(CC)CCCOc1ccc2c(c1)O/C(=C\c1cccc(OC)c1)C2=O` belongs 98.7%; to `O=C(OCc1ccc2c(Cl)cc(Cl)c(O)c2n1)N1CCNCC1`, 52.1%.
As to `C=CCCCCOc1ccccc1-c1cnc(OCCCCC=C)n1C`, the growth was 75%.
With `CSc1nc(=S)c2nc(SC)n(-c3ccccc3)c2[nH]1`, the growth is 96.9%.
For the molecule `CC1Cc2c(Cl)ncnc2N(C)c2ccc(O)cc21` (centres undefined), the growth was 94.5%.
Same read-out and setting: to `Nc1nc(Nc2ccccc2)c2ncn(Cc3ccc4c(c3)OCO4)c2n1` belongs 63.3%; to `COc1ccc(-c2cc(-c3ccc(Cl)cc3)nc(SCCCCCCC(=O)NO)n2)cc1`, 34.7%; to `COc1ccc(C(=O)CSc2nccc(Nc3ccc(C(=O)O)cc3)n2)cc1`, 103%.
`CC1(C)OC2[C@@H](CNC(=O)NC(=O)NC(=O)CI)O[C@@H](n3cnc4c(NC(=O)Nc5ccccc5)ncnc43)[C@H]2O1` (some centres undefined): the growth is 102%.
Still for that read-out and setting: to `Cn1cc(-c2noc(-c3cn(C)c4ncc(F)cc34)n2)c2cc(Cl)ccc21` belongs 28%; to `COCCCNc1nc(NC(=O)c2cc(Br)cc(C(F)(F)F)c2)cc(-c2cccnc2)n1`, 95.8%.
The same measure, in the same setting: with `O=C(NCCCNC(=O)OCc1ccc2cccc(O)c2n1)OCc1ccc2cccc(O)c2n1` the figure was 49.6%; with `COc1cccc(-c2[nH]c(=S)ncc2C(=O)c2ccccc2)c1`, 100%; with `CCN(CCO)CCC(=O)c1ccc([N+](=O)[O-])cc1`, 99.8%.
The same measure, in the same setting: with `Cc1ccc(N)c(O)c1` the figure was 158%; with `CC(C)C1=NOC(=O)C1=Cc1cn(-c2ccccc2)nc1-c1ccc(Br)cc1`, 91.5%.
For `Cc1cc[n+](CCCCCCCCCC[n+]2ccc(C)cc2)cc1`, the growth is 82.7%.
The same measure, in the same setting: to `C[C@@H](NC(=O)[C@@H](CC(=O)N1CCC(N2CCCCC2)CC1)N1C(=O)[C@@H](N2C(=O)OC[C@@H]2c2ccccc2)[C@H]1/C=C/c1cccc(Cl)c1)c1ccccc1` belongs 78.9%; to `C/C=C/C1OC23CCCCC2C(C#N)(C(=N)O3)C1(C#N)C#N` (centres undefined), 103%; to `CCCOc1ccc(-c2nc(-c3ccc(N)cc3)cs2)cc1`, 125%.
On the same count and under the same terms, with `Cc1ccccc1OC(=O)c1cccc(Cl)c1` the figure was 108%; with `CC(C)c1ccc(C(=O)Nc2nc3ccc(O)cc3s2)cc1`, 70.3%; with `COc1cc(-c2nc(SCCC(C)C)nc(Nc3ccc(S(N)(=O)=O)cc3)c2C#N)cc(OC)c1OC`, 50%.
`O=C(CSc1nc2ccc([N+](=O)[O-])cc2[nH]1)Nc1cccc(Cl)c1`: the growth was 37.8%.
Still for that read-out and setting: to `COc1ccc2nc3cc(Cl)ccc3c(Nc3ccc(O)cc3)c2c1` belongs 88%; to `O=C(OCc1ccc2c(Cl)cc(Cl)c(O)c2n1)N1CCN(C(=O)c2cc3cc(F)ccc3[nH]2)CC1`, 63.7%; to `COc1ccc(C(C(=O)O)c2ccc(OC)cc2)cc1`, 114%.
Still for that read-out and setting: with `O=C1COCCN1c1ccc(NCc2cn(Cc3ccc(F)cc3)c3ccccc23)cc1` the figure was -32.3% (active).
In the case of `O=C(Nc1cc(-c2cccnc2)nc(NCCCN2CCOCC2)n1)c1cc(Br)cc(C(F)(F)F)c1`, the growth was 65.4%.
Still for that read-out and setting: with `CS(=O)(=O)c1cccnn1` the figure was 109%; with `C[C@]12CCc3c(ccc4cc(O)ccc34)[C@@H]1CC[C@H]2O`, 102%.
Still for that read-out and setting: to `CN(Cc1cccc(C(F)(F)F)c1)C(=O)[C@@H](CC(=O)N1CCC(N2CCCCC2)CC1)N1C(=O)[C@@H](N2C(=O)OC[C@@H]2c2ccccc2)[C@H]1/C=C/c1ccccc1` belongs 93.6%.

The subject of the next assay is ACHN renal. The description is as above. The note with it: 10 µM unless noted.
For the molecule `O=C(CCCCCCSc1nc(-c2ccc(Cl)cc2)cc(-c2ccc(Cl)cc2)n1)NO`, the growth was 15.5%.
Regarding `O=C1CC(C(F)(F)F)Cc2nc3ccc(Br)cc3cc21` (centres undefined), the growth was 91.5%.
Still for that read-out and setting: with `COc1ccc(C2NC(=O)C(C#N)c3c2sc2c(F)cccc32)cc1` (centres undefined) the figure was 43.6%; with `CCCCCn1sc(=O)n(Cc2ccc(CNC(=O)OCc3ccc4cccc(O)c4n3)cc2)c1=O`, -100% (active); with `O=[N+]([O-])c1cccc(N=NNc2cccc([N+](=O)[O-])c2)c1`, 95.7%.
On the same count and under the same terms, to `CCN(CC)CCCOc1ccc2c(c1)O/C(=C\c1cccc(OC)c1)C2=O` belongs 99.8%; to `O=C(OCc1ccc2c(Cl)cc(Cl)c(O)c2n1)N1CCNCC1`, 14%; to `C=CCCCCOc1ccccc1-c1cnc(OCCCCC=C)n1C`, 84.5%.
For the molecule `CSc1nc(=S)c2nc(SC)n(-c3ccccc3)c2[nH]1`, the growth was 102%.
On the same count and under the same terms, to `CC1Cc2c(Cl)ncnc2N(C)c2ccc(O)cc21` (centres undefined) belongs 84.9%.
Still for that read-out and setting: with `Nc1nc(Nc2ccccc2)c2ncn(Cc3ccc4c(c3)OCO4)c2n1` the figure was 56.7%; with `COc1ccc(-c2cc(-c3ccc(Cl)cc3)nc(SCCCCCCC(=O)NO)n2)cc1`, 16.1%.
The same measure, in the same setting: with `COc1ccc(C(=O)CSc2nccc(Nc3ccc(C(=O)O)cc3)n2)cc1` the figure was 101%; with `CC1(C)OC2[C@@H](CNC(=O)NC(=O)NC(=O)CI)O[C@@H](n3cnc4c(NC(=O)Nc5ccccc5)ncnc43)[C@H]2O1` (some centres undefined), 66.2%.
With `Cn1cc(-c2noc(-c3cn(C)c4ncc(F)cc34)n2)c2cc(Cl)ccc21`, the growth is 10.2%.
Same read-out and setting: with `COCCCNc1nc(NC(=O)c2cc(Br)cc(C(F)(F)F)c2)cc(-c2cccnc2)n1` the figure was 87.4%; with `O=C(NCCCNC(=O)OCc1ccc2cccc(O)c2n1)OCc1ccc2cccc(O)c2n1`, 19.8%; with `COc1cccc(-c2[nH]c(=S)ncc2C(=O)c2ccccc2)c1`, 91.1%.
On the same count and under the same terms, to `CCN(CCO)CCC(=O)c1ccc([N+](=O)[O-])cc1` belongs 110%; to `Cc1ccc(N)c(O)c1`, 91%; to `CC(C)C1=NOC(=O)C1=Cc1cn(-c2ccccc2)nc1-c1ccc(Br)cc1`, 81.5%.
As to `Cc1cc[n+](CCCCCCCCCC[n+]2ccc(C)cc2)cc1`, the growth was 105%.
Still for that read-out and setting: to `C[C@@H](NC(=O)[C@@H](CC(=O)N1CCC(N2CCCCC2)CC1)N1C(=O)[C@@H](N2C(=O)OC[C@@H]2c2ccccc2)[C@H]1/C=C/c1cccc(Cl)c1)c1ccccc1` belongs 91.6%; to `C/C=C/C1OC23CCCCC2C(C#N)(C(=N)O3)C1(C#N)C#N` (centres undefined), 94.1%.
With `CCCOc1ccc(-c2nc(-c3ccc(N)cc3)cs2)cc1`, the growth is 97.1%.
Still for that read-out and setting: to `Cc1ccccc1OC(=O)c1cccc(Cl)c1` belongs 107%.
Regarding `CC(C)c1ccc(C(=O)Nc2nc3ccc(O)cc3s2)cc1`, the growth was 21.3%.
Still for that read-out and setting: to `COc1cc(-c2nc(SCCC(C)C)nc(Nc3ccc(S(N)(=O)=O)cc3)c2C#N)cc(OC)c1OC` belongs 29.5%; to `O=C(CSc1nc2ccc([N+](=O)[O-])cc2[nH]1)Nc1cccc(Cl)c1`, 22.5%; to `COc1ccc2nc3cc(Cl)ccc3c(Nc3ccc(O)cc3)c2c1`, 66.6%.
On to `O=C(OCc1ccc2c(Cl)cc(Cl)c(O)c2n1)N1CCN(C(=O)c2cc3cc(F)ccc3[nH]2)CC1`, for which the growth is 26.7%.
Still for that read-out and setting: with `COc1ccc(C(C(=O)O)c2ccc(OC)cc2)cc1` the figure was 109%; with `O=C1COCCN1c1ccc(NCc2cn(Cc3ccc(F)cc3)c3ccccc23)cc1`, 61.6%; with `O=C(Nc1cc(-c2cccnc2)nc(NCCCN2CCOCC2)n1)c1cc(Br)cc(C(F)(F)F)c1`, 75.6%.
Still for that read-out and setting: to `CS(=O)(=O)c1cccnn1` belongs 97.7%.
On the same count and under the same terms, to `C[C@]12CCc3c(ccc4cc(O)ccc34)[C@@H]1CC[C@H]2O` belongs 103%; to `CN(Cc1cccc(C(F)(F)F)c1)C(=O)[C@@H](CC(=O)N1CCC(N2CCCCC2)CC1)N1C(=O)[C@@H](N2C(=O)OC[C@@H]2c2ccccc2)[C@H]1/C=C/c1ccccc1`, 100%.
